# Hits are enriched below; roughly 1.9% of the tested compounds scored in any of these assays.
# PG9 binder – small molecules binding HIV-1 gp120 antibody PG9; TR-FRET gp120-PG9 antibody binding; inhibition, % at 6.7 µM; hit rate 0.43% among 360,000; AID 624416; in the data active = inhibition above about 8.5%
# p47phox inh – blocks human p47phox regulatory protein of NADPH oxidases; P14598; p47phox/p22phox peptide binding, fluorescence polarization, 2 h; inhibition, % at 24.7 µM; hit rate 0.53% among 220,000; AID 1274;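 active = inhibition above about 30%, limit read from the data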;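 note: 0% = p47phox with labelled peptide and 100% = labelled peptide alone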
# Target sequence (P14598 whole entry, looked up): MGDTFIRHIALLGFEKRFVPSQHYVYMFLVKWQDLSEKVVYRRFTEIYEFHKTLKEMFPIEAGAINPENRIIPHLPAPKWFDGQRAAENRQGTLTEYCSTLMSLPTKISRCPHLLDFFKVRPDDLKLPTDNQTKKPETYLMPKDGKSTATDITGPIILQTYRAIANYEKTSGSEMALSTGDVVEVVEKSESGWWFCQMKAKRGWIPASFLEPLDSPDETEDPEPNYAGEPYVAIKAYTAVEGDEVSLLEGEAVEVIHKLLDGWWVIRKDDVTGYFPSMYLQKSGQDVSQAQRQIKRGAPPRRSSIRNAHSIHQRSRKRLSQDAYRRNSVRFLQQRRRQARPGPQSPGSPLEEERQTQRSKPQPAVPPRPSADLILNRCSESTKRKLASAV
# EBNA-1 inhibitor – blocks EBNA-1 binding to DNA | EBNA-1 DNA binding, fluorescence polarization | inhibition, % at 14.8 µM | hit rate 0.34% among 300,000 | AID 1950; in the data active = inhibition above about 28%
# Rev-erbA mod – Rev-erb alpha (human) modulation | P20393 | Rev-erbα–FITC-DNA binding, fluorescence polarization, 90 min | activity, % at 10 µM | hit rate 0.79% among 370,000 | AID 1259318;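 active = activity above about 14%, limit read from the data; passing the limit was not always enough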;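 note: 0% = DMSO wells with 35 nM protein and 100% = DMSO wells with 750 nM protein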
# ZTA counter – counter-screen for EBNA-1 inhibitors: inhibitors of Epstein-Barr virus ZTA; inhibition, % at 11 µM; hit rate 0.15% among 320,000; ZTA-DNA binding, fluorescence polarization; P03206; in the data active = inhibition above about 33%
# aDG glyco act – alpha-DG glycosylation activation | Pro5-aDG cells, alpha-DG glycosylation AlphaScreen (IIH6); 0% Pro5, 100% B10-LARGE cell signal | activation, % at 10 µM | hit rate 0.22% among 360,000 | AID 624168;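 active = activation of at least 8% versus controls, or a plate z-score of at least 8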;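 note: Pro5 are CHO cells carrying HIG-tagged alpha-DG that lacks glycosylation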
# * = called active by the depositor; · = no result given; + = active, no number.
SMILES,PG9 binder,p47phox inh,EBNA-1 inhibitor,Rev-erbA mod,ZTA counter,aDG glyco act
CC(=O)Nc1ccc(C(=O)OCC(=O)NC(=O)NC2CCCCC2)cc1,1.4,133.3*,-4.0,1.5,-5.5,-0.2
COc1ccc(CSc2nnc(SCc3ccccc3)s2)cc1,·,·,·,2.5,·,·
O=[N+]([O-])c1cccc(-c2cc(C(F)(F)F)n3nc(-c4ccccc4)cc3n2)c1,-1.7,3.0,12.8,9.9,-8.8,-0.1
Cc1nn(C)c(C(=O)Nc2ccn(Cc3c(F)c(F)cc(F)c3F)n2)c1[N+](=O)[O-],-1.1,149.8*,-1.6,-3.5,-15.0,-0.1
Cc1cc(C)cc(-n2c(C)cc(C=C(C#N)C#N)c2C)c1,28.1*,5.3,4.2,8.8,11.4,0.2
CC(C)n1cc(CN2CCC(C(=O)Nc3cccc(-c4cccc(Cl)c4)c3)CC2)cn1,-1.7,·,1.1,0.0,13.3,8.6*
CCN1CCN(Cc2ccc(NC(=O)c3cc(NC(=O)c4cc(-c5ccc(OC)cc5)n[nH]4)cc(OC)c3)cc2C(F)(F)F)CC1,-1.6,38.2*,9.7,1.1,17.8,-0.8
CCCOc1ccc(/C=C/c2[nH]c(=O)[nH]c(=O)c2[N+](=O)[O-])cc1OCC,0.9,-42.5,-13.6,6.3,3.3,0.2
CCOC(=O)c1sc(=NC(=O)c2ccco2)n(C)c1C,1.3,0.5,6.6,1.1,19.6,0.1
O=S1(=O)c2ccc(N3CCCC3)cc2Oc2ccccc2CN1Cc1cn(Cc2ccccc2C(F)(F)F)nn1,·,·,·,-1.2,·,·
COc1ccccc1C(=O)Nc1ccc(S(=O)(=O)N2CCCC2)cc1,2.8,3.5,4.6,-2.4,2.4,0.0
CCOc1ccc(NC(=O)Cn2sc3nc(C)cc(C)c3c2=O)cc1,·,39.8*,0.4,·,1.8,-0.2
COc1cccc2cc(C(=O)C3=C(O)C(=O)N(CCN4CCOCC4)C3c3ccc(C)o3)oc12 (stereo not given),1.6,·,-7.5,-1.8,-12.8,0.0
COc1ccc(C(=O)O[C@@H]2CCC[C@@]3(C(=O)N(Cc4ccccc4)c4ccccc43)[C@H]2NC(=O)CCc2ccccc2)cc1OC,·,·,·,5.4,·,·
C(=C\c1ccco1)/C1=NN(c2ccccc2)C(c2ccco2)C1 (stereo not given),·,-25.9,1.8,·,6.9,7.2*
COc1ccc(NC(=O)c2cc3ccccc3[nH]2)cc1,-0.9,·,-0.4,1.6,-0.3,0.2
CCCN(CCC)S(=O)(=O)c1ccc(C(=O)Nc2nnc(-c3cc(OC)cc(OC)c3)o2)cc1,·,-14.9,2.6,·,-7.8,5.5*
O=C(Nc1ccc2nn(-c3ccccc3)nc2c1)c1ccc2c(c1)OCCO2,1.6,-9.1,14.2,14.4,23.6,1.1
CC1=C(C)C(=O)C(N2CCOCC2)=CC1=O,-15.0,-6.1,·,-1.4,·,5.3*
O=C(Nc1ccc(Cl)cc1)Nc1ccc(Cl)c(Cl)c1,1.1,·,·,0.3,10.3,·
O=C(CCc1ccccc1)N[C@H]1[C@@H](OC(=O)c2cnccn2)CCC[C@@]12C(=O)N(Cc1ccccc1)c1ccccc12,·,·,·,0.6,·,·
COC(=O)C1CN(Cc2cn(CCOC(C)=O)nn2)CCS(=O)(=O)N1Cc1ccc(OC)cc1 (stereo not given),·,·,·,-5.0,·,·
Cc1ccccc1CC(=O)Nc1nnc(-c2cccnc2)s1,·,·,·,-3.1,·,·
CC(C)n1cc(/C=N/NC(=O)COc2cccc3cccnc23)c2ccccc21,-0.2,45.5*,-4.1,-6.4,-12.9,-0.2
COc1ccc(OC)c(/C=N/NC(=O)c2cc(-c3ccc(C)o3)nc3ccccc23)c1,-2.9,+,18.1,0.3,1.6,-0.1
O=C(CS(=O)(=O)Cc1ccccc1)Nc1nc2ccccc2s1,0.4,56.0*,7.0,0.7,-0.8,0.2
COc1cccc(/C=N/NC(=O)COc2cccc3cccnc23)c1O,0.1,-3.4,-0.8,-1.8,-1.0,0.8
Cc1sc(NC(=O)CN2CCCC2)nc1-c1ccc2c(c1)CCN2C(=O)c1cccc(F)c1,1.1,·,5.9,0.2,-3.1,2.7*
O=C(Nc1ccc(Nc2ccncc2)cc1)c1ccc(Nc2ccnc3ccc([N+](=O)[O-])cc23)cc1,7.0,46.2*,·,-43.0,·,0.0
